From PubChem
The list is not random: actives were taken first. Their share in the collection is about 7.6%.
MCF10A rereplic: DNA re-replication induction in MCF 10a cells. MCF 10A DNA re-replication, Hoechst nuclear intensity, 48 h. actives 2.9% (n = 350,000). Potency, µM (highest dose often 46.1 µM), hits mostly activators; also: nearly all actives have a fitted effect of over 50% in size
KB-V1 MDR tox: kills drug-selected multidrug resistant KB-V1 cells | AID 1347076 | KB-V1 MDR cells viability, CellTiter-Glo, 72 h | actives 3.4% (n = 400,000) | Potency, µM (series often up to 46.1 µM), actives largely listed as cytotoxic; also: nearly all actives have a fitted effect of over 60% in size
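Readout: CellTiter-Glo luminescence, 10 min after addition. Cells: KB-V1 MDR subline, 72 h at 37 degrees C with compound. Analysis: corrected, normalized data fitted to concentration-effect curves.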
KB-3-1 cytotox: kills parental KB-3-1 adenocarcinoma cells; KB-3-1 viability, CellTiter-Glo ATP luminescence, 72 h; Potency, µM (top dose mostly 46.1 µM), hits mostly cytotoxic; actives 1.4% (n = 400,000); also: nearly all actives have a fitted effect of over 60% in size
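Using CellTiter-Glo luminescence, growth of non-resistant KB-3-1 adenocarcinoma cells is assessed 72 h after pin-tool compound addition at 37 °C. Normalized responses across the concentration series yield fitted curves.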
hERG WT inh: blocks the wildtype human KCNH2 potassium channel. Q12809. U2OS, BacMam KCNH2, thallium flux FluxOr; hits give low values. activity change, % at 1.84 µM. actives 0.37% (n = 340,000). AID 720551;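 active = maximum activity change below -70%; inconclusive = maximum activity change between -70% and -50%; inactive = maximum activity change above -50%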
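U2OS cells were transduced with wild-type KCNH2 virus (2.03 x 10^8 / mL) for 4 h at room temperature, then cultured overnight at 37 C. Thallium flux was read with FluxOr dye. Rate constants were normalized to DMSO controls.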
KCNH2 3.1 inh: inhibitors of human KCNH2 3.1 potassium channel isoform. U2OS KCNH2 3.1, thallium flux FluxOr; hits give low values. activity change, % (tested at about 1.8 µM). actives 0.95% (n = 340,000);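 active = maximum activity change below -70%; inconclusive = maximum activity change from -70% to -50%; inactive = maximum activity change above -50%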;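 also: thallium influx rate constant from kinetic fluorescence after stimulation buffer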
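Steps: virus added to U2OS suspension (4 h, RT, dark); medium with 10% FBS added, cells plated, 37 C overnight; FluxOr/Red40 loading buffer 45 min RT; stimulation buffer, 2 min kinetic read; rate constant normalized.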
SW480 rerep: DNA re-replication induction in SW480 cells; AID 624297; SW480 DNA re-replication, Hoechst DNA content imaging, 48 h; actives 1.8% (n = 340,000); Potency, µM (top dose mostly 46.1 µM), most hits filed as activators; also: nearly all actives have a fitted effect of over 55% in size
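Readout is total intensity of Hoechst-stained nuclei, excited at 405 nm and collected at 500-530 nm. Compound treatment lasted 48 hr at 37 C in 5% CO2 before staining.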
Numbers stand for hits; n = inactive; u = inconclusive; x = not tested or not shown; [ ] = dose if it differs, or a comment. Unless noted, calls follow the shape of the dose curve; as a rule, active = well fitted curve in the direction sought with a large enough effect; inconclusive = small, poorly fitted or top-dose-only effect, or another doubt; inactive = no such curve, though single readings can be large; an effect the other way counts as inactive or inconclusive.

SMILES	MCF10A rereplic	KB-V1 MDR tox	KB-3-1 cytotox	hERG WT inh	KCNH2 3.1 inh	SW480 rerep
CC(C)(C)c1cc(O)ccc1O	30µM	x	x	x	x	u
O=C1NC2C(=CC(O)C(O)C2O)c2cc3c(cc21)OCO3 (stereo not given)	u	2.3µM	3.3µM	n	n	n
CN1Cc2cnnn2-c2ccccc2C1C#N (stereo not given)	u	n	u	n	n	u
N#Cc1cc2c(nc1SCC(=O)Nc1cccc(C(F)(F)F)c1)C1CCN2CC1	x	9.2µM	u	x	x	x
N#Cc1cccc(NC(=O)c2sc3nc4c(cc3c2N)N2CCC4CC2)c1	x	n	n	x	x	x
COC1CCC(OC2CC(C3(C)CCC4(CC(O)C(C)C(C(C)/C=C(\C)C(=O)C(C)CC(C)C(=O)O)O4)O3)OC3(OC(C4OC(O)(CO)C(C)CC4C)CC3C)C2C)OC1C (stereo not given)	1.5µM	n	u	n	n	u
O=[N+]([O-])c1cccc(CN2CCN(Cc3ccc(Br)cc3)CC2)c1	9.2µM	n	u	n	n	n
CN1C2CCC1/C(=C/c1ccccn1)C(=O)/C2=C\c1ccccn1	u	u	0.92µM	n	n	u
CCOC(=O)c1c(C)n(Cc2ccc(F)cc2)c2ccc(O)cc12	n	16.4µM	u	n	n	u
O=c1[nH]c(=S)n(CCC2=CCCCC2)c(O)c1/C=N/N1CCOCC1	18µM	n	n	n	n	u
CCOC(=O)NC(O)C(Cl)(Cl)Cl (stereo not given)	n	x	x	x	x	n
O=P(O)(O)C(Cl)(Cl)P(=O)(O)O	n	x	x	x	x	n
O=C(CSC1c2ccccc2-c2ccccc21)N/N=C/c1ccc(C(=O)O)cc1	n	n	n	n	n	n
C[C@]12CC[C@H]3[C@@H](CC[C@]4(O)C[C@@H](O)CC[C@]34C=O)[C@@]1(O)CC[C@@H]2C1=CC(=O)OC1	u	0.92µM	0.517µM	n	n	2.59µM
O=[N+]([O-])c1ccc(N2CCOCC2)c2c1no[n+]2[O-]	x	5.2µM	u	n	n	x
N#Cc1ccccc1NC(=O)c1cccn(Cc2ccccc2)c1=O	x	n	n	x	x	x
CCOC(=O)c1cnc(N2CC2)nc1N	u	5.8µM	u	n	n	u
COc1ccc(OC)c(N=Cc2c(O)n(Cc3ccccc3)c(=S)[nH]c2=O)c1	u	n	n	n	n	29µM
CCCCCCn1c(=O)c(C(=O)Nc2nc(CC(=O)OCC)cs2)c(O)c2ccccc21	u	2.06µM	u	n	n	n
CC1=CC(O)C(O)C2(C)C1CC1OC(=O)C(O)C3C(C)C(O)C4(O)OCC13C42 (stereo not given)	n	n	u	n	x	n
COC1CC(C)C(OC)c2cc(O)cc(c2O)NC(=O)C(C)=CC=CC(C)C(OC(N)=O)C(C)=CC(C)C1OC (stereo not given)	5.8µM	n	n	n	n	2.59µM
Cc1cc2c(C(F)(F)F)cc(=O)oc2c2c1NCCC2	n	n	n	n	n	u
CC12CCC(=O)C=C1CCC1C2CCC2(C)C(O)CCC12 (stereo not given)	n	4.1µM	u	x	x	n
C[C@H](CO)N1C[C@H](C)[C@H](CN(C)S(=O)(=O)c2ccccc2)Oc2ccc(NC(=O)NC3CCCCC3)cc2CC1=O	u	n	n	n	n	n
CCC12CN3CC(CC)(CN(C1)C3c1ccccn1)C2=O (stereo not given)	x	n	n	x	x	x
SMILES	MCF10A rereplic	KB-V1 MDR tox	KB-3-1 cytotox	hERG WT inh	KCNH2 3.1 inh	SW480 rerep
c1ccc(N2CCN(c3ccccc3)CC2)cc1	x	n	n	x	x	x
CC(C)COP(=O)(OCC(C)C)C(Nc1ccccc1)c1ccccc1 (stereo not given)	u	u	n	n	n	n
COC1=C(C)C(=O)c2c(c(COC(N)=O)c3n2C[C@@H]2[C@@H]3N2C)C1=O (stereo not given in full)	x	u	n	x	x	x
CC12CC[C@H]3[C@@H](CCC4(O)C[C@H](O)CCC34/C=N/NC(=O)c3ccccc3Cl)C1(O)CCC2C1=CC(=O)OC1 (stereo not given in full)	n	n	n	n	n	n
COc1cc2c3c(c1OC)Oc1ccc(cc1)C[C@H]1c4c(cc(OC)c(OC)c4Oc4ccc(cc4)C[C@@H]3N(C)CC2)CCN1C	u	n	n	n	n	2.6µM
CC(C)(O)C(Cl)(Cl)Cl	n	x	x	x	x	n
CCN1CCN(P2(=O)C=C(c3ccccc3)OC(c3ccccc3)=C2)CC1	u	n	n	-123	-90	n
c1ccc(C2c3ccccc3-n3nncc3CN2CC2CCCCC2)cc1 (stereo not given)	u	u	n	n	n	n[9.22 µM]
O=C1NC2C(=CC(O)C(O)C2O)c2cc3c(c(O)c21)OCO3 (stereo not given)	u	u	0.1µM	n	n	u
COc1ccc(CN2Cc3cnnn3-c3ccccc3C2C#N)cc1 (stereo not given)	3.3µM	u	n	n	n	u
O=C(Cc1ccccc1)N1CCN(Cc2ccc([N+](=O)[O-])cc2)CC1	n	n	n	n	n	n
Brc1nc(-c2ccccc2)nc(-c2ccccc2)c1Br	u	u	n	n	n	n
COc1ccc(C=C(C#N)c2ccc(OC)cc2)cc1	u	u	18µM	n	n	u
CC12CCC3C(CCC4(O)CC(O)CCC34C=NO)C1(O)CCC2C1=COC(=O)C1 (stereo not given)	u	u	0.366µM	n	n	1.64µM
O=C1CN=C(c2cc([N+](=O)[O-])ccc2Cl)c2cc([N+](=O)[O-])ccc2N1	u	n	n	n	n	1.64µM
COc1cc2c(cc1O)C[C@H]1c3c(cc(O)c(OC)c3-2)CCN1C	u	n	n	n	n	n
CC(=O)OCC(=O)C1CCC2C3CC=C4CC(O)CCC4(C)C3CCC12C (stereo not given)	n	14.6µM	n	n	n	n
COC(=O)[C@@]12CCCCN1[C@H](c1ccc(-c3ccc(Cl)c(Cl)c3)c(OC)c1)[C@@H]1C(=O)N(C)C(=O)[C@@H]12	n	n	n	n	n	n
N/C(=N\N=C/c1ccc(-c2ccc(O)c(C(=O)O)c2)o1)N[N+](=O)[O-]	n	u	n	n	n	n
